Assay results taken from PubChem BioAssay AID624300 (Southern Research Specialized Biocontainment Screening …, 2012).
Screen size: about 2,400 compounds; about 360 (15%) were called active.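 The calls were made as follows: active = viability falls under 70% at one or more tested concentrations, taken as toxicity; inactive = viability stays over 70% at every dose.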 Only a sample is shown. Measured potencies and affinities stand elsewhere.

Assay: viability loss in HeLa cells – cytotoxicity control for MgcRacGAP inhibitor project, dose response (AID 624300)
Settings: CellTiter-Glo luminescence, 24 h; series mostly up to 100 µM

Compound | outcome
COc1cc(/C=N/N=C(\N)c2nonc2N)ccc1O | inactive
CNc1nnc(-c2ccc(N(C)C)cc2)s1 | inactive
CCN(CC)c1ccc(N=Cc2c(C)[nH]c3ccccc23)cc1 | inactive
COCCNCC(=O)Nc1ccc(C)c(S(=O)(=O)N2CCCCC2)c1 | inactive
COc1cc(/C=N/NC(=O)c2ccoc2C)ccc1O | inactive
CCN(CC)c1ccc(/C=N\NC(N)=O)cc1 | inactive
COc1cc(OC)c(Cl)cc1N | inactive
CCc1cc(/C(Cc2csc(C)n2)=N/O)c(O)cc1O | inactive
CCc1cc(/C(Cc2ccccn2)=N\O)c(O)cc1O | inactive
COc1ccc(C)cc1NCc1cccc(OC)c1OC | inactive
Cn1cccc1/C=N/N1CCN(c2ccccn2)CC1 | inactive
Cc1ccc(C(C)C)c(OCCCCN2CCNCC2)c1 | inactive
Cc1ccc(C(C)(C)C)cc1S(=O)(=O)N1CCC(C(=O)N2CCN(c3ccc(O)cc3)CC2)CC1 | inactive
N#C/C(=C/c1ccc(N2CCCCCC2)o1)c1ccc(Cl)cc1 | inactive
Cc1ccc(/C(C#N)=C\c2ccc(N3CCOCC3)o2)cc1 | inactive
Nc1sc(-c2ccccc2)c(Cc2ccccc2)c1C(=O)O | inactive
COc1ccc2c(c1)c(C(=O)N/N=C/c1ccc(O)c(O)c1)c(C)n2C | inactive
CCN1CCN(CC(O)COC(c2ccccc2)c2ccccc2C)CC1 (configuration not stated) | inactive
COc1cccc(OCC(O)CN2CCN(C)CC2)c1 (configuration not stated) | inactive
O=[N+]([O-])c1cccc(CN2CCN(Cc3ccco3)CC2)c1 | inactive
O=[N+]([O-])c1ccc(Sc2cccc3cccnc23)c([N+](=O)[O-])c1 | inactive
CCc1cc(-c2[nH]ncc2-c2nc3ccccc3n2C)c(O)cc1O | inactive
CCOc1cc(/C=N/Nc2nc(=O)[nH]nc2C)ccc1O | inactive
COc1cc(/C=N/Nc2ccc(C(F)(F)F)cn2)ccc1O | inactive

Compound | outcome
COc1ccc(CN2CCN(C(=O)CC(C)C)CC2)cc1OC | inactive
Cc1nnc2ccc(Oc3ccc(-c4ccccc4)cc3)nn12 | inactive
Nc1cc2c(cc1N)-c1ccccc1C2 | inactive
CCOC(=O)Nc1ccc2c(c1)Nc1ccccc1S2 | inactive
CC(=O)c1ccc2c(c1)Nc1ccccc1S2 | inactive
O=C(Sc1n[nH]c(=O)[nH]c1=O)c1ccccc1 | inactive
CCN(CC)c1ccc(/C=N/N2CCN(Cc3ccccc3)CC2)cc1 | inactive
O=C(Nc1ccc(N2CCCCCC2)cc1)c1ccc[nH]1 | inactive
CC(C)(C)N1C(=O)c2ccc(C(=O)Nc3ccc(O)cc3)cc2C1=O | inactive
Oc1ccc(/C=C/c2ccc3ccccc3n2)cc1 | inactive
O=C(O)c1ccc2nc(-c3ccco3)c(-c3ccco3)nc2c1 | inactive
COc1cc(C=C2NC(=O)NC2=O)ccc1O | inactive
COc1cc(/C=C2/SC(=S)N(c3c(C)n(C)n(-c4ccccc4)c3=O)C2=O)ccc1O | inactive
CCOC(=O)C1CCCN(C2=NC(=O)/C(=C/c3ccc(O)c(OC)c3)S2)C1 (configuration not stated) | inactive
COc1cc(/C=C2\SC(=S)N(NC(=O)c3ccncc3)C2=O)ccc1O | inactive
CCOc1cc(/C=C2\SC(N)=NC2=O)ccc1O | inactive
COc1cc(/C=C2\SC(N3CCC(C)CC3)=NC2=O)ccc1O | inactive
COc1cc(/C=C2\SC(=Nc3c(C)n(C)n(-c4ccccc4)c3=O)NC2=O)ccc1O | inactive
O=C1/C(=C\c2ccc(O)c(O)c2)N=C2CCCCCN12 | inactive
COc1cc(/C=N/NC(=O)c2cccc(N3CCCC3=O)c2)ccc1O | inactive
COc1ccc2cc(C(=O)Nc3ccc(O)cc3)sc(=O)c2c1OC | inactive
CC(C)(C)NC(=S)Nc1ccc(Nc2ccccc2)cc1 | inactive
Oc1ccc(Cl)cc1C=Nc1ccc2c3c(cccc13)CC2 | inactive
CC(=O)N1CCN(c2ccc(NCc3ccc4c(c3)OCO4)cc2)CC1 | inactive

Compound | outcome
O=C(Nc1ccc(O)cc1)c1ccc2c(c1)C(=O)N(Cc1ccccc1)C2=O | inactive
Nc1c(/C=C2/C=CC(=O)C(O)=C2)c(=O)nc2sc(CC(=O)N3CCOCC3)nn12 | inactive
Cc1ccc(-c2csc3n[nH]c(=S)n23)cc1 | inactive
COc1cc(/C=C/C(=O)OCC(=O)Nc2cc(S(=O)(=O)N3CCCCC3)ccc2C)ccc1O | inactive
COc1cc(/C=C2\SC(=S)N(NC(=O)c3ccc(O)cc3)C2=O)ccc1O | inactive
COc1cc(/C=C2\SC(=S)N(NC(=O)c3cccc(O)c3)C2=O)ccc1O | inactive
COc1cc(/C=c2\sc3n(c2=O)CCCN=3)ccc1O | inactive
COc1cc(/C=C2\SC(c3ccc(C)cc3)=NC2=O)cc(OC)c1O | inactive
COc1cc(/C=C2\SC(N)=NC2=O)cc(Cl)c1O | inactive
COc1cc(C=C2CN(C)C(=O)C2=O)ccc1O | inactive
CNc1nc2c3ccccc3n(C(C)=O)c2s1 | inactive
COc1ccc(C2NC(=O)C(C#N)=C(S)N2c2ccccc2)cc1OC (configuration not stated) | inactive
CCOCCCNc1nc(=S)[nH]c2cc(OC)c(OC)cc12 | inactive
COc1ccc(CN(C)CCc2ccccn2)c(OC)c1OC | inactive
CN(C)c1ncnc2c1NC1=C(S2)C(=NCCCC(=O)O)CC(C)(C)C1 | inactive
O=C(N/N=C/c1ccc(O)cc1)c1csc2ccccc12 | inactive
COc1cc(/C=N/NC(=O)CCc2n[nH]c(=O)[nH]c2=O)ccc1O | inactive
Clc1cc(Br)ccc1OCCOCCN1CCCC1 | inactive
CN1CCN(CCOCCOc2ccc(Br)cc2Cl)CC1 | inactive
CCCCn1c(=S)[nH]c2c(=O)n(C)c(=O)n(C)c21 | inactive
O=[N+]([O-])/C(C=Nc1ccccc1O)=C\Nc1ccccc1O | inactive
CN(Cc1ccccc1)C(=O)C1CCCN(Cc2ccc(Cl)cc2)C1 (configuration not stated) | inactive
COc1cc(/C=N/NC(=O)c2ccccc2NS(=O)(=O)c2cccs2)ccc1O | inactive
CCOc1cc(/C=C2\C(=O)N(Cc3ccco3)C(C)=C2C(=O)OC)ccc1O | inactive

Compound | outcome
COC(=O)C1=C(C)N(Cc2ccco2)C(=O)C1 | inactive
Oc1ccc(Br)cc1C=Nc1ccc2c3c(cccc13)CC2 | inactive
C#CCOCCOCCOCCNc1nc(N2CCN(C(=O)C([C@@H](C)O)n3cc([C@@H](N)CCCCN)nn3)CC2)nc(N2CCN(C(=O)[C@H](CCCN=C(N)N)n3cc(C(N)[C@@H](C)CC)nn3)CC2)n1 (some centres not stated) | inactive
CCC(CC)N1CCN(C(=O)c2cccc(Cl)c2)CC1 | inactive
COc1cc(/C(C)=N/N2CCN(c3ccccc3OC)CC2)ccc1O | inactive
CN(C)C(=S)N=c1ssc(=S)n1Cc1cccnc1 | inactive
COc1cc(/C=N/n2c(-c3cc(C)[nH]n3)n[nH]c2=S)cc(OC)c1OC | inactive
O=c1oc(-c2ccc(O)c(O)c2)cc2cccc(O)c12 | inactive
COc1c(-c2ccc(O)c(O)c2)oc2cc(O)cc(O)c2c1=O | inactive
CCOC(=O)c1[nH]c2ccccc2c1NC(=S)Nc1cc(C)ccc1C | inactive
O=C(CN1CCN(c2ccc(O)cc2)CC1)Nc1ccccc1C(=O)NCCc1ccccc1 | inactive
S=c1[nH]nc(-c2ccco2)n1/N=C/c1ccc(Cl)cc1 | inactive
COc1cc2c(cc1OC)C1(CCCC1)C(N)=C2C#N | inactive
Oc1cc(O)cc(-c2cc3ccc(O)cc3o2)c1 | inactive
COc1ccc(NC2CCCN(C(=O)C3=NNC(=O)CC3)C2)cc1 (configuration not stated) | inactive
N#Cc1ccccc1OCCCN1CCC(Cc2ccccc2)CC1 | inactive
Cc1nnc(N=c2ssnc2Cl)o1 | inactive
COc1cc(C(C)=NNC(=O)c2ccncc2)ccc1O | inactive
CCCn1c(=O)c2ccccc2n2c(SCCNCCO)nnc12 | inactive
Cc1ccc(NCc2ccccc2O)cc1C | inactive
O=C1OCC/C1=C\c1ccc(O)cc1 | inactive
COc1cc(/C=N/NC(=O)/C(=C/c2ccccc2)CCO)ccc1O | inactive
COc1ccc(-c2cc(C(=O)Nc3ccc(O)cc3)c3ccccc3n2)cc1OC | inactive
CCN(CC)CCOC(=O)c1ccc(N/C=C(/C#N)c2nc(-c3ccc4c(c3)OCO4)cs2)cc1 | inactive

Compound | outcome
Cc1cc(NC(=O)c2sc3ccccc3c2O)no1 | inactive
COc1cccc(C(=O)N2CCN(C3CCN(Cc4ccccc4)CC3)CC2)c1OC | inactive
CCN(CC)c1ccc(NC(=O)CN2CCN(c3ccccn3)CC2)cc1 | inactive
O=C(/C(=C/c1cccnc1)n1ccnc1)c1ccc(Cl)cc1Cl | inactive
COc1cc(/C=N/NC(=S)NCCN2CCOCC2)ccc1O | inactive
COc1cc(/C=N/NC(=O)CC(=O)NC2CCCCC2)ccc1O | inactive
CCOc1cc(/C=N/NC(=O)c2cc(C3CC3)[nH]n2)ccc1O | inactive
CCOc1cc(C=NNC(=O)CCCC(=O)NN=Cc2ccc(O)c(OCC)c2)ccc1O | inactive
CCOc1cc(/C=N/NC(=O)C(OC)c2ccccc2)ccc1O (configuration not stated) | inactive
O=C(N/N=C/c1ccc(O)cc1)NC12CC3CC(CC(C3)C1)C2 | inactive
COc1cc(/C=N\NC(=O)C2CC3C=CC2C3)ccc1O (configuration not stated) | inactive
CCOc1cc(/C=N/NC(=O)C2CCCC2)ccc1O | inactive
CSc1nc(O)c(/C=C2\C=Nc3ccccc32)[nH]1 | inactive
COc1ccc(NC2CCCN(C(=O)c3ccc(C)c(N4CCNC4=O)c3)C2)cc1 (configuration not stated) | inactive
CCOCCCNCC(=O)NCC1CCCCC1 | inactive
COc1cc(NC(=O)COC(=O)/C=C/c2ccc(O)c(OC)c2)cc(OC)c1 | inactive
Nc1ccc(N2CCN(c3ccccc3)CC2)c(F)c1 | inactive
O=C1CSC(=S)N1Nc1ccccc1 | inactive
Nc1ccc(N=Nc2ccc(O)cc2)c(N)n1 | inactive
Cc1ccc(N2C(S)=C(C#N)C(=O)NC23CCCCC3)cc1 | inactive
Cc1cccc(-n2c(=O)c3ccccc3n3c(=S)[nH]nc23)c1C | inactive
